Measurements reported in PubChem BioAssay AID2782 (National Center for Advancing Translational Sciences (NCATS), 2010).
Inconclusive results are not listed. Active and inactive are the calls of the source. Calls follow the shape of the dose curve; as a rule, active = well fitted inhibition curve with a large enough effect in the polarisation, with a control signal flat (not every such curve was filed as active); inconclusive = small, poorly fitted or top-dose-only effect, or effect the other way, or a change in a side signal; inactive = no such curve, though single readings can be large or run the other way; the % refers to the polarisation.

assay: Confirmation of Inhibitors Targeting the Menin-MLL Interaction in MLL Related Leukemias: Competition With Texas Red Labeled MLL-derived Mutant Peptide; conditions: fluorescence polarization, Texas Red MLL peptide displacement; series mostly up to 94.6 µM; FP change, negative = inhibition: at the top concentration
Outline: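 FP competition using menin at 200 nM with Texas Red-labeled mutant MLL peptide (50 nM) plus fluorescein MLL-w.t. peptide (25 nM) in 50 mM Tris-HCl pH 7.5, 50 mM NaCl, 1 mM DTT, 0.05% BSA; compound added, 1 hr ambient; polarization read per label.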
% is scaled to controls: 0 for no effect and ±100 for the full control effect; potency is read from the fitted curve at half-maximal effect.

| Compound | FP change, negative = inhibition | Potency |
| --- | --- | --- |
| CCc1ccccc1NC(=O)COc1cccc(-n2cnnn2)c1 | -3.61% [at 288 µM] (inactive) | – |
| O=C(C[N+]12CC[N+](CC(=O)c3ccc(F)cc3)(CC1)CC2)c1ccc(F)cc1 | – | 35.5 µM (active) |
| NC(=O)c1cc2ccccc2o/c1=N/NC(=O)c1cccc(F)c1 | -15.5% (inactive) | – |
| Cc1ccccc1-c1cncnc1NC1CCNCC1 | – | 126 µM (active) |
| O=C(NC(=S)Nc1nc(-c2ccc(Br)cc2)cs1)c1cccnc1 | 31.5% [at 288 µM] (inactive) | – |
| CCCC(=O)NC(c1ccccc1Cl)c1ccc2cccnc2c1O (centres undefined) | 15.3% (inactive) | – |
| CCCCn1c(SCC(=O)NCc2ccc(OC)c(C(=O)O)c2)nc2cc(S(N)(=O)=O)ccc21 | -17.1% [at 288 µM] (inactive) | – |
| COc1ccc(CN2CCN(C(C)C(=O)N(C)Cc3cccc(F)c3)CC2)cc1OC (centres undefined) | 23.5% (inactive) | – |
| COc1cc(SC)ccc1C(=O)Nc1cccc(C2OCCCO2)c1 | -15.2% [at 288 µM] (inactive) | – |
| Cn1c(=O)[nH]c(=O)c2c1nc(Br)n2CCSc1nc2ccccc2o1 | -7.1% [at 288 µM] (inactive) | – |
| COc1ccc(/C=C(\C#N)C(=O)NCc2ccccc2)cc1 | 14.8% (inactive) | – |
| COc1ccc(N(C(=O)c2ccncc2)S(=O)(=O)c2ccc(Cl)cc2)cc1 | 4.85% (inactive) | – |
| O=C(CCn1nc(-c2ccccc2)ccc1=O)N1CCN(c2ccccn2)CC1 | 19.1% (inactive) | – |
| CC1CN(c2c3c(nc4ncnn24)CCCC3)CC(C)O1 (centres undefined) | -1.82% (inactive) | – |
